One assay relates to ICS. Description: qHTS profiling for inhibitors of Plasmodium falciparum proliferation (AID 504749). Also: potency is read from the fitted curve at half-maximal effect. The note with it: P. falciparum in erythrocytes, SYBR Green DNA, 72 h; series mostly up to 28.7 µM. In short, it runs like this: (§1)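 SYBR Green fluorescence of parasite DNA, read after lysis and overnight dark incubation, measured growth over 72 h in erythrocyte culture at 0.3% parasitemia and 2.5% hematocrit. Data normalised to DMSO and 0.29 uM artemisinin, with plate-drift correction.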

A further assay relates to JCK. Described as above. The conditions noted are these: P. falciparum in erythrocytes, SYBR Green DNA, 72 h; series mostly up to 28.7 µM. In short, it runs like this:
as §1

The next assay has as its system N140. The description is as above. The note with it: P. falciparum in erythrocytes, SYBR Green DNA, 72 h; series mostly up to 28.7 µM. In short, it runs like this:
as §1

A further assay concerns P93_24. Described as above. The note with it: P. falciparum in erythrocytes, SYBR Green DNA, 72 h; series mostly up to 28.7 µM. In short, it runs like this:
as §1

Another assay concerns P94_40. The description is as above. The note with it: P. falciparum in erythrocytes, SYBR Green DNA, 72 h; series mostly up to 28.7 µM. In short, it runs like this: as §1
The subject of a further assay is PAD. The description is as above. The note with it: P. falciparum in erythrocytes, SYBR Green DNA, 72 h; series mostly up to 28.7 µM. In short, it runs like this: as §1
For a further assay, the system named is PC15. Described as above. The conditions noted are these: P. falciparum in erythrocytes, SYBR Green DNA, 72 h; series mostly up to 28.7 µM. In short, it runs like this:
as §1

Another assay deals with PC26. Described as above. The note with it: P. falciparum in erythrocytes, SYBR Green DNA, 72 h; series mostly up to 28.7 µM. In short, it runs like this: as §1
Another assay has as its system PC49. Described as above. The conditions noted are these: P. falciparum in erythrocytes, SYBR Green DNA, 72 h; series mostly up to 28.7 µM. In short, it runs like this:
as §1

A further assay relates to SC27B. The description is as above. The conditions noted are these: P. falciparum in erythrocytes, SYBR Green DNA, 72 h; series mostly up to 28.7 µM. In short, it runs like this:
as §1

For the next assay, the system named is TAB109. The description is as above. The note with it: P. falciparum in erythrocytes, SYBR Green DNA, 72 h; series mostly up to 28.7 µM. In short, it runs like this:
as §1

A further assay relates to TAB113. The assay is described as above. The note with it: P. falciparum in erythrocytes, SYBR Green DNA, 72 h; series mostly up to 28.7 µM. In short, it runs like this:
as §1

The next assay has as its system TAB165. Described as above. The note with it: P. falciparum in erythrocytes, SYBR Green DNA, 72 h; series mostly up to 28.7 µM. In short, it runs like this: as §1
A further assay has as its system W2. The description is as above. The conditions noted are these: P. falciparum in erythrocytes, SYBR Green DNA, 72 h; series mostly up to 28.7 µM. In short, it runs like this:
as §1

A further assay deals with CRL-7250. The experiment in a line: Cytotoxic Profiling of Annotated Libraries Using Quantitative High-Throughput Screening (AID 1296008). Also: potency is read from the fitted curve at half-maximal effect. As to max response: % is scaled to controls: 0 for no effect and ±100 for the full control effect. The note with it: Five cell lines viability, CellTiter-Glo ATP luminescence, 48-72 h; active compounds read low. In short, it runs like this: (§2)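 Cytotoxicity was measured as CellTiter-Glo ATP luminescence, read after 10 min at room temperature. Compound treatment of the cells lasted 48 or 72 hr at 37 degrees Celsius in a qHTS format.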
In general terms: In ATP-based viability assays light output follows the ATP content of the culture.

In a further assay the test system is HEK293. The description is as above. The conditions noted are these: Five cell lines viability, CellTiter-Glo ATP luminescence, 48-72 h; max response: active compounds read low. In short, it runs like this: as §2
Assay [1] relates to HaCat. The description is as above. The conditions noted are these: Five cell lines viability, CellTiter-Glo ATP luminescence, 48-72 h; active compounds read low. In short, it runs like this:
as §2

The next assay concerns KB-3-1. Described as above. The note with it: Five cell lines viability, CellTiter-Glo ATP luminescence, 48-72 h; max response: active compounds read low. In short, it runs like this: as §2
For a further assay, the system named is NIH3T3. Described as above. The conditions noted are these: Five cell lines viability, CellTiter-Glo ATP luminescence, 48-72 h; max response: active compounds read low. In short, it runs like this: as §2
Assay [2] deals with HACAT. The experiment in a line: qHTS assay to identify novel small-molecules to repurpose for Merkel cell carcinoma treatment (AID 1296009). The conditions noted are these: MCC and control cell lines, CellTiter-Glo viability, 72 h; at 44.8 µM (top of the series). In short, it runs like this:
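Cell viability, measured as CellTiter-Glo luminescence, was normalized between DMSO and no-cell wells. The cells had been exposed to 8- or 11-point compound dilutions for 72 hr at 37 degree celsius.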
On the technique in general: Quantitative high-throughput screening tests each substance at several concentrations.

Several values for one entry are separate records, joined by “and”; a condition that tells them apart may be missing. Identical values can stand only once. Inconclusive results are not listed. Unmarked numbers belong to inactive results. Activity calls are given as the source filed them. Calls follow the shape of the dose curve; as a rule, active = well fitted inhibition curve with a large enough effect; inconclusive = small, poorly fitted or top-dose-only effect; inactive = flat fitted curve, though single readings scatter.

Among the data in PubChem BioAssay (NCATS) are Potency, outcome and max response values, retold here.
Also: nearly all actives have a fitted effect of over 60% in size.

For `C[C@]12CC[C@@H]3c4ccc(OC(=O)c5ccccc5)cc4CC[C@H]3[C@@H]1CC[C@@H]2O`, the Potency in the assay with ICS was 11.2 µM (active); in the assay on W2, 10.7 µM (active). Also, the Potency entry in the assay on JCK, in the assay on N140, in the assay on P93_24, in the assay on P94_40, in the assay with PAD and in the assay on PC15 was “inactive” in each case. Further, the Potency result with PC26, in the assay with PC49, in the assay on SC27B, in the assay with TAB109, in the assay on TAB113 and with TAB165 was “inactive” in each case. The molecule was called inactive in the assay with CRL-7250 and in the assay with NIH3T3. The figures for the max response in the assay on HEK293, in the assay with HaCat [1] and in the assay with KB-3-1 were -10%, -1.32% and -12.6%, respectively.

For the molecule `C=O`, the max response in the assay on KB-3-1 is 3.28%.

Turning to `O=C(OCc1ccccc1)c1ccc(O)cc1`, the Potency result in the assay on ICS, with JCK, in the assay with N140, in the assay with P93_24, with P94_40 and with PAD was “inactive” each time. Further, the Potency result in the assay with PC15, in the assay with PC26, in the assay with PC49, with SC27B, with TAB109 and in the assay on TAB113 was “inactive” throughout. Moreover, the Potency entry in the assay on TAB165 and in the assay on W2 was “inactive” in each case. The values for the max response with CRL-7250, in the assay with KB-3-1 and in the assay with NIH3T3 were -9.5%, 2.26% and 0.27%, respectively. Besides, the molecule was classed as inactive in the assay on HEK293.

As for `CN[C@@H]1[C@@H](O)[C@@H](O[C@@H]2[C@@H](O)[C@H](O[C@H]3O[C@H](CN)[C@@H](O)[C@H](O)[C@H]3O)[C@@H](N)C[C@H]2NC(=O)C(O)CN)OC[C@]1(C)O` (some centres not stated), the max response in the assay on KB-3-1 is 36%.

In the case of `O=C(CO)[C@@H](O)[C@H](O)[C@@H](O)C(=O)O`, in the assay with KB-3-1, the max response was -10%.

Take `CC(=O)Oc1cccc2c1C(=O)c1c(OC(C)=O)cc(C(=O)O)cc1C2=O`: the Potency result with ICS, in the assay on JCK, with P93_24, in the assay with P94_40, with PAD and in the assay with PC15 was “inactive” in each case. Also, the Potency entry with PC26, in the assay with PC49, in the assay on SC27B, with TAB109, with TAB113 and with TAB165 was “inactive” throughout. Also, in the assay on W2, the Potency result was “inactive”. For the same molecule, the max response in the assay on CRL-7250 is -18.7%; with KB-3-1 it was -2.72%. Further, the result in the assay on HaCat [1] and in the assay on HACAT [2] was inactive.

On to `CC1=C(/C=C/C(C)=C/C=C/C(C)=C/C=C/C=C(C)/C=C/C=C(C)/C=C/C2=C(C)C[C@@H](O)CC2(C)C)C(C)(C)C[C@H](O)C1`, for which the max response in the assay with KB-3-1 is -5.35%.

On to `Oc1ccc(/C=C/c2cc(O)cc(O)c2)cc1`, for which the max response with CRL-7250 was -2.32%; with HEK293, -3.47%; with KB-3-1, 36.2%.

On to `NS(=O)(=O)c1cc2c(cc1Cl)NC(Cc1ccccc1)NS2(=O)=O` (configuration not stated), for which the max response in the assay with KB-3-1 is -0.731%.

On to `CCCCCCCCCCCCCCCC(=O)OC[C@@H](O)[C@H]1OC[C@H](O)[C@H]1O`, for which the max response in the assay with KB-3-1 is -3.59%.

On to `O=C(O)c1ccc(NC2OC[C@@H](O)[C@H](O)[C@H]2O)cc1` (some centres not stated), for which the max response in the assay with KB-3-1 is -17.7%.

`NC(=O)[C@@H]1C[C@]2(NC(=O)NC2=O)c2cc(F)ccc2O1`: the max response in the assay on KB-3-1 was -7.8%.

On to `CCc1cn([C@H]2C[C@H](O)[C@@H](CO)O2)c(=O)[nH]c1=O`, for which the max response in the assay on KB-3-1 was 5.47%.

For `CCCCC(O)c1ccccc1` (configuration not stated), the max response in the assay with KB-3-1 was 6.09%.

`CC1CC(OC(=O)C(O)c2ccccc2)CC(C)(C)C1` (configuration not stated): the Potency entry with ICS, in the assay with JCK, with N140, in the assay on P93_24, with P94_40 and in the assay with PAD was “inactive” in each case. The Potency entry in the assay with PC15, in the assay on PC26, in the assay with PC49, in the assay with SC27B, in the assay on TAB109 and with TAB113 was “inactive” throughout. Further, the Potency result in the assay with TAB165 and in the assay with W2 was “inactive” each time. Also, the result with HaCat [1] and in the assay on HACAT [2] was inactive. Moreover, the max response is 19.9% and -6.72% in the assay on KB-3-1; 2.78% with NIH3T3.

As for `C[C@H]1[C@@H](OC(=O)CCC(=O)O)O[C@@H]2OC3(C)CC[C@H]4[C@H](C)CC[C@@H]1[C@@]24OO3`, in the assay on KB-3-1, the Potency was 16.4 µM (active).

Consider `O=C1c2ccccc2C(=O)c2c1ccc(O)c2O`, for which the Potency result with ICS, in the assay with JCK, in the assay on N140, in the assay on P93_24, in the assay with P94_40 and in the assay with PAD was “inactive” in each case. Besides, the Potency result in the assay on PC15, in the assay with PC26, in the assay on PC49, in the assay with SC27B, in the assay with TAB109 and in the assay with TAB113 was “inactive” in each case. Besides, the Potency result with TAB165 and in the assay on W2 was “inactive” in each case. Also, the max response in the assay on CRL-7250 is -3.43%; with HaCat [1] it was 4.09%; in the assay with KB-3-1, -6.82%; with NIH3T3 it was -5.2%.

With `CCCC(=O)Nc1c(I)cc(I)c(CC(CC)C(=O)O)c1I` (configuration not stated), the max response with KB-3-1 was -4.08%.

As to `C=C1[C@@H]2CC[C@@H](C2)C1(C)C`, the max response with KB-3-1 was -10.2%.

As to `Cn1nnnc1SCC1=C(C(=O)O)N2C(=O)[C@@H](NC(=O)[C@H](O)c3ccccc3)[C@H]2SC1`, the max response in the assay on KB-3-1 is 8.48%.

For `CC[C@@]1([C@@H]2O[C@@H]([C@H]3O[C@@](O)(CO)[C@H](C)C[C@@H]3C)C[C@@H]2C)CC[C@H]([C@]2(C)CC[C@]3(C[C@H](O)[C@@H](C)[C@@H]([C@@H](C)[C@@H](OC)[C@H](C)C(=O)O)O3)O2)O1` (stereo in doubt), the max response in the assay with KB-3-1 is -18.2%.

Consider `CCCCCCCCCc1ccc(OCCOCCO)cc1`, for which the max response in the assay with KB-3-1 is -16.4%.

Take `C[C@@H]1O[C@@H]1P(=O)(O)O`: in the assay on KB-3-1, the max response is -3.35%.

Turning to `CCN1C(=O)NC(c2ccccc2)C1=O` (configuration not stated), the max response in the assay on KB-3-1 is 16.5%.

With `CC(=O)OCC1=C(C(=O)O)N2C(=O)[C@@H](NC(=O)Cc3ccccc3)[C@H]2SC1`, in the assay on KB-3-1, the max response is -5.45%.
